# Results from paper PMC7862700, “An all-to-all approach to the identification of sequence-specific readers for epigenetic DNA modifications on cytosine”.
# Columns and labels:
# Test in all cases: DAPPL (digital affinity profiling via proximity ligation, sequencing); 10 mM Tris-HCl pH 7.5, 50 mM NaCl, 1 mM DTT, 4% glycerol, room temperature, 30 min; GST-TFs on glutathione beads, 16-mer random dsDNA library, 0.1% formaldehyde crosslink after washing; high values mean tight binding
# Settings in all cases: protein: recombinant; tags: N-terminal GST; dsDNA, one strand shown
# [1] = molecular target: T1, FEV (Homo sapiens, UniProt Q99581 1-238)
# T1 sequence: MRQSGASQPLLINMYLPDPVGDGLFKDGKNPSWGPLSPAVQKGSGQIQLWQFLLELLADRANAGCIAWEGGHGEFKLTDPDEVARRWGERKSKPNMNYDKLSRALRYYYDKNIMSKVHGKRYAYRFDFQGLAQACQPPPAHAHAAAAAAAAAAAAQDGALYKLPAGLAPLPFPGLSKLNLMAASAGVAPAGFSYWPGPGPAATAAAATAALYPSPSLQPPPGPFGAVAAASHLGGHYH
# Method in brief: (§1)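 GST fusions of human transcription factors were expressed in yeast and captured with glutathione beads. Once given DNA barcodes and pooled alongside a tag-only sample, they were incubated for 30 min at room temperature with 200 nmole of a random double-stranded 16-mer DNA library in Tris/NaCl/DTT/glycerol buffer, then washed, crosslinked (0.1% formaldehyde), proximity-ligated, PCR-amplified and sequenced on an Illumina NextSeq500. The binding signal of each hexamer is its read frequency for a factor divided by its frequency for the tag-only sample.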
# [2] = molecular target: ETV5 (Homo sapiens, UniProt P41161 1-510)
# Chain of ETV5 (P41161 whole entry): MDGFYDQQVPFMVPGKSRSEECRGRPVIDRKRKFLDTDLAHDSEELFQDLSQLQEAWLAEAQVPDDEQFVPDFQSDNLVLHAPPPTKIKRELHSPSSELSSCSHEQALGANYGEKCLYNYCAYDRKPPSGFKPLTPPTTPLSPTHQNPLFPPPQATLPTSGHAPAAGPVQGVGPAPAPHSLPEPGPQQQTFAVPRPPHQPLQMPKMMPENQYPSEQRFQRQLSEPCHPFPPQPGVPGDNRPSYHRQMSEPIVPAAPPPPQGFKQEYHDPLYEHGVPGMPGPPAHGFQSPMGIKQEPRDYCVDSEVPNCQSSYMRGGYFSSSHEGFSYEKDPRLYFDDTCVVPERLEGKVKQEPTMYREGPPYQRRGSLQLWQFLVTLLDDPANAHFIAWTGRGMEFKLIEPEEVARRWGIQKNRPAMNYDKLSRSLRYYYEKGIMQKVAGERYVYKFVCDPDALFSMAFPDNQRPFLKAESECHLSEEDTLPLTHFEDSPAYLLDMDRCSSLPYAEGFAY
# Method in brief: as §1
# [3] = molecular target: T2, SPIC (Homo sapiens, UniProt Q8N5J4 1-248)
# T2 sequence: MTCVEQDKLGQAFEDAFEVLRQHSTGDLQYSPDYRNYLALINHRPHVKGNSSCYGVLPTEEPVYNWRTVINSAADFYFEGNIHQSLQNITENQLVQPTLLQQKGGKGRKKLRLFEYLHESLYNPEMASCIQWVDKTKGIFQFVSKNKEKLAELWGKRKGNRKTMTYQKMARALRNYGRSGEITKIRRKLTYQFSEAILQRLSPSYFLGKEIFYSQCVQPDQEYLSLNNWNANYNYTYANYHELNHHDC
# Method in brief: as §1
# [4] = molecular target: ELF4 (Homo sapiens, UniProt Q99607 1-663)
# Chain of ELF4 (Q99607 whole entry): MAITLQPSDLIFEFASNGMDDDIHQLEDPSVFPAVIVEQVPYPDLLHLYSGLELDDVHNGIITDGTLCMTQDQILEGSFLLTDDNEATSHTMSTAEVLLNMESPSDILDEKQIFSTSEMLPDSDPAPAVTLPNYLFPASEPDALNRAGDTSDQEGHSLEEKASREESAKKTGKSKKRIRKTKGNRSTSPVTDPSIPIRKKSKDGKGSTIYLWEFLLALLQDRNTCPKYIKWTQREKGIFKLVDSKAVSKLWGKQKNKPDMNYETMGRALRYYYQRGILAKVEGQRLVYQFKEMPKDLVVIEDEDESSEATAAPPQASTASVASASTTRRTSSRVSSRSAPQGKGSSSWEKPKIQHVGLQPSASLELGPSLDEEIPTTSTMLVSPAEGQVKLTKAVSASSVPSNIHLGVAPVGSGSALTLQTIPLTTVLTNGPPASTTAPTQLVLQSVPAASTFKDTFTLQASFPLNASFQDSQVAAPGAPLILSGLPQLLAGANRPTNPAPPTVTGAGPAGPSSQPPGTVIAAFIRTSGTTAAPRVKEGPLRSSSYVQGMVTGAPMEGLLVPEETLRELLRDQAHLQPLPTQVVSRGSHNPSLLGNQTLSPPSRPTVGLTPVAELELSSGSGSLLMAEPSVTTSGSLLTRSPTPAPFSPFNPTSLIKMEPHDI
# Method in brief: as §1
# [5] = molecular target: T3, ELK4 (Homo sapiens, UniProt P28324-2 1-405)
# T3 sequence: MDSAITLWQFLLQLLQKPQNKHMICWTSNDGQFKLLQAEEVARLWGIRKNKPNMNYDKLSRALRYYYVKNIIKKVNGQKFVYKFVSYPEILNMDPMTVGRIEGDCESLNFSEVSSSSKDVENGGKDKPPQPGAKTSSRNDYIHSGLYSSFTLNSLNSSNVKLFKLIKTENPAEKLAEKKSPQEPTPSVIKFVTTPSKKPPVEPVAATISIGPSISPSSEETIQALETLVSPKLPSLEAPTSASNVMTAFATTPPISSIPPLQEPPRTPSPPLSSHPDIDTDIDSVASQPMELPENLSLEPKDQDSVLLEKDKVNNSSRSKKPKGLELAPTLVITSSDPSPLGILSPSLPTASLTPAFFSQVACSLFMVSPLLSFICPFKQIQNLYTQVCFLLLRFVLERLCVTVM
# Method in brief: as §1
# [6] = molecular target: T4, ETV2 (Homo sapiens, UniProt O00321 1-342)
# T4 sequence: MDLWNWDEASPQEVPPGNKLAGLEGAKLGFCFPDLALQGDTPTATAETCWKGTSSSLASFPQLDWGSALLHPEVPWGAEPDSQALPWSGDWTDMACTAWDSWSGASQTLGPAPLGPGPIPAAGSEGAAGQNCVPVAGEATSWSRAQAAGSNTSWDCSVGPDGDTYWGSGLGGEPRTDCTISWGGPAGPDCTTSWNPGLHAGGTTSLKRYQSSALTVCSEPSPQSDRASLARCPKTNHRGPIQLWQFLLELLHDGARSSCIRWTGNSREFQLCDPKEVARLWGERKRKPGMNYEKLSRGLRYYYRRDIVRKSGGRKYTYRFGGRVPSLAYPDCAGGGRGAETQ
# Method in brief: as §1
# [7] = molecular target: T5, ELF3 (Homo sapiens, UniProt P78545 1-371)
# T5 sequence: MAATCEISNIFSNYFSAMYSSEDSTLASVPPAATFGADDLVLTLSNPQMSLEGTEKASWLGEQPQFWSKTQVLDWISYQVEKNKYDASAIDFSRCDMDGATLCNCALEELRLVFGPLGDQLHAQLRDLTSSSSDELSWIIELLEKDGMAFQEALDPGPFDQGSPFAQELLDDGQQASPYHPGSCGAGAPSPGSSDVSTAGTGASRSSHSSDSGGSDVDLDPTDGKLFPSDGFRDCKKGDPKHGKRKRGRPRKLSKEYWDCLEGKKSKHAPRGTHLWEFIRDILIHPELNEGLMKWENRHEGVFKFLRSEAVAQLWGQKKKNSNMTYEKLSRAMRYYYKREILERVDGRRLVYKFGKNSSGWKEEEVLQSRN
# Method in brief: as §1
# [8] = molecular target: ETV1 (Homo sapiens, UniProt P50549 1-477)
# Chain of ETV1 (P50549 whole entry): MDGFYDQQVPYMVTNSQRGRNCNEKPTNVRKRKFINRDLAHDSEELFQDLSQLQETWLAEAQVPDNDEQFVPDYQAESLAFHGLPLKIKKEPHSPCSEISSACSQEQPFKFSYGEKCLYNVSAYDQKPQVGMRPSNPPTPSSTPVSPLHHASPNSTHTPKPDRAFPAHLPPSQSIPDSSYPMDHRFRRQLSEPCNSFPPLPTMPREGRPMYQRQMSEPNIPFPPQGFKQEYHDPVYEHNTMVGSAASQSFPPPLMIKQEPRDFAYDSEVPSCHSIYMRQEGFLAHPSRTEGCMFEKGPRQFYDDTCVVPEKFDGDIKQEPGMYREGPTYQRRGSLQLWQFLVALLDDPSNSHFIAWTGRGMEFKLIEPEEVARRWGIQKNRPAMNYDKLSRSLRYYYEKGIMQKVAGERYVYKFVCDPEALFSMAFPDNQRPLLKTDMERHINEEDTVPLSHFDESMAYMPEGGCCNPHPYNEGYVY
# Method in brief: as §1
# [9] = molecular target: T6, ERF (Homo sapiens, UniProt P50548 1-548)
# T6 sequence: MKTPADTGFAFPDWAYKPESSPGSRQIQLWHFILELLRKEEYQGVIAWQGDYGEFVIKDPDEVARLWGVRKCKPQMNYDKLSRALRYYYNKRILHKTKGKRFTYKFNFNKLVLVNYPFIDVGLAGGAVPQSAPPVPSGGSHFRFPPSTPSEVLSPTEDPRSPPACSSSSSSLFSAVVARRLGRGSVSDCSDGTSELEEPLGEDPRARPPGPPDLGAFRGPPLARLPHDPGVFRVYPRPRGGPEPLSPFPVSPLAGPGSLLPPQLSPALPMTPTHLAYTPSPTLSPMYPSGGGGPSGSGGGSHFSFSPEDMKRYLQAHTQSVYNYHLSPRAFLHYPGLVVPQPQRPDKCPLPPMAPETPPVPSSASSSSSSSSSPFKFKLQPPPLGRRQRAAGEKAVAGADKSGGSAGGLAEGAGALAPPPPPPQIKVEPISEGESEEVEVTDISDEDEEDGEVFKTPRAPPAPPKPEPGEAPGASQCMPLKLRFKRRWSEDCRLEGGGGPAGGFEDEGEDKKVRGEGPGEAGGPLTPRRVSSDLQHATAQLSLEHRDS
# Method in brief: as §1
# [10] = molecular target: T7, ETV3L (Homo sapiens, UniProt Q6ZN32 1-361)
# T7 sequence: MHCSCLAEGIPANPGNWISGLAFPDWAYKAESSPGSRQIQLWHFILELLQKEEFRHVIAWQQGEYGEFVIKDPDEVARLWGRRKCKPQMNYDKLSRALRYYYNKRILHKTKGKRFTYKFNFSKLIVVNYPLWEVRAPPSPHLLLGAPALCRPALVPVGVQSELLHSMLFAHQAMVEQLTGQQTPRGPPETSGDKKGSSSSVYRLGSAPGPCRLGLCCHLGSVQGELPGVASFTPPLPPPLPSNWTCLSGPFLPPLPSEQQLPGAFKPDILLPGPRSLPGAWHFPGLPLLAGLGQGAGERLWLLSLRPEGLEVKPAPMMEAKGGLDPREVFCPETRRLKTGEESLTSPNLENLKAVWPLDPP
# Method in brief: as §1
# [11] = molecular target: T8, ETS2 (Homo sapiens, UniProt P15036 1-469)
# T8 sequence: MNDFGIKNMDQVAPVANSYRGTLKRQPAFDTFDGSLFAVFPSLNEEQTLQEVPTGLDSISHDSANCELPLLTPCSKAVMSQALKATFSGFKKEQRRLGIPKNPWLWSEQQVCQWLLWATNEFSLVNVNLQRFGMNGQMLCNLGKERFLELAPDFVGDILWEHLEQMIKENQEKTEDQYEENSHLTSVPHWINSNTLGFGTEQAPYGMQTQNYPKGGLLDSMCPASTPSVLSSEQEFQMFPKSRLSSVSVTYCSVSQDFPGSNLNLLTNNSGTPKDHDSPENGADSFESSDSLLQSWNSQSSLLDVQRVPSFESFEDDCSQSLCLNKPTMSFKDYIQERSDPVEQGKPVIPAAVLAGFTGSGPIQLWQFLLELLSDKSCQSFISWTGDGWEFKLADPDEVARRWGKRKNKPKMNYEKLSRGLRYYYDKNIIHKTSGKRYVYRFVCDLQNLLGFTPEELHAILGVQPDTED
# Method in brief: as §1
# [12] = molecular target: T9, SPDEF (Homo sapiens, UniProt O95238 1-335)
# T9 sequence: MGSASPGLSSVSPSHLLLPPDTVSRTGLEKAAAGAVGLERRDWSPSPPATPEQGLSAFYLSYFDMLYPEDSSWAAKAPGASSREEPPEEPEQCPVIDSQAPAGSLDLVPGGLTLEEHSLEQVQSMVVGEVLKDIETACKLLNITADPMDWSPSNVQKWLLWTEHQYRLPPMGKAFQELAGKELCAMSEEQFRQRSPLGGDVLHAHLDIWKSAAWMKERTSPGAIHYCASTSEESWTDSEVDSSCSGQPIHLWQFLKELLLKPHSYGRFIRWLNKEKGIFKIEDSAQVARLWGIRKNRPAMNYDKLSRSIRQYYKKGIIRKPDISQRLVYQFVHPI
# Method in brief: as §1
# [13] = molecular target: T10, ETV7 (Homo sapiens, UniProt Q9Y603 1-341)
# T10 sequence: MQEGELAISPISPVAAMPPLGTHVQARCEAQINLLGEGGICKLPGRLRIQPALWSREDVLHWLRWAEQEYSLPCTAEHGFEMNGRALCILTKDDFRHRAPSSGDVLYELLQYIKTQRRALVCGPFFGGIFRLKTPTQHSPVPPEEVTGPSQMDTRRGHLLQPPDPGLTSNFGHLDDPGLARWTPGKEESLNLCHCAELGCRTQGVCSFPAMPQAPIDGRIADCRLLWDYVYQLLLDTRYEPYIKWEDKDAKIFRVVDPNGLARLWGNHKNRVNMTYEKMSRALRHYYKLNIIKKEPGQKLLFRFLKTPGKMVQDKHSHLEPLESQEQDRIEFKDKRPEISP
# Method in brief: as §1
# [14] = molecular target: T11, ELF5 (Homo sapiens, UniProt Q9UKW6-2 1-255)
# T11 sequence: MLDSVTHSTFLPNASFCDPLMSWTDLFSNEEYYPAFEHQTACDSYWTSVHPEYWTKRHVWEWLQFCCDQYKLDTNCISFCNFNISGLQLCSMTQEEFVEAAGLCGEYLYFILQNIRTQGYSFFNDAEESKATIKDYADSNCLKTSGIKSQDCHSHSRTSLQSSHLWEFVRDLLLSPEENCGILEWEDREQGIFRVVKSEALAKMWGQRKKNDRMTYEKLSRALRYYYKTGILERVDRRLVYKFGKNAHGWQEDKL
# Method in brief: as §1
# [15] = molecular target: T12, ETV3 (Homo sapiens, UniProt P41162-2 1-143)
# T12 sequence: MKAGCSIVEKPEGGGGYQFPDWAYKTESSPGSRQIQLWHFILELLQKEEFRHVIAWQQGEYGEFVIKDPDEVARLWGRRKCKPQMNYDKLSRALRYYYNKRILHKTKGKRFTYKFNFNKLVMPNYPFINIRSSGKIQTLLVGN
# Method in brief: as §1
# [16] = molecular target: ETV6 (Homo sapiens, UniProt P41212 1-452)
# Chain of ETV6 (P41212 whole entry): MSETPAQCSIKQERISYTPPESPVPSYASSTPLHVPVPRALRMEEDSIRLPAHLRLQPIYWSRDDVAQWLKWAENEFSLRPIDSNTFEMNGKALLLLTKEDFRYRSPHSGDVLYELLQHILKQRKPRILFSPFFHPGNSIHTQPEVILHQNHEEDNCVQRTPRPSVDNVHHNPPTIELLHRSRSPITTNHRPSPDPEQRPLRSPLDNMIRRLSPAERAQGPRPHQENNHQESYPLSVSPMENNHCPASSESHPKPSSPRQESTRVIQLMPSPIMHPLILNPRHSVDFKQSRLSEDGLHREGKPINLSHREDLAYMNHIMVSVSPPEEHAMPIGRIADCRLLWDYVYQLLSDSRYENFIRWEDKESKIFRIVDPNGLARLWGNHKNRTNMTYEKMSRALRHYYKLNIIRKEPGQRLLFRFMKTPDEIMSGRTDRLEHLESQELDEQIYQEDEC
# Method in brief: as §1
sequence,measurement,setting,value
TGTCAT,binding signal,[1],"1.1 fold enrichment (6-mer frequency, TF over GST control)"
same,binding signal,[2],"1.18 fold enrichment (6-mer frequency, TF over GST control)"
same,binding signal,[3],"1.16 fold enrichment (6-mer frequency, TF over GST control)"
same,binding signal,[4],"1.13 fold enrichment (6-mer frequency, TF over GST control)"
same,binding signal,[5],"1.08 fold enrichment (6-mer frequency, TF over GST control)"
same,binding signal,[6],"1.11 fold enrichment (6-mer frequency, TF over GST control)"
same,binding signal,[7],"1.06 fold enrichment (6-mer frequency, TF over GST control)"
same,binding signal,[8],"1.18 fold enrichment (6-mer frequency, TF over GST control)"
same,binding signal,[9],"1.38 fold enrichment (6-mer frequency, TF over GST control)"
same,binding signal,[10],"1.19 fold enrichment (6-mer frequency, TF over GST control)"
same,binding signal,[11],"1.12 fold enrichment (6-mer frequency, TF over GST control)"
same,binding signal,[12],"1.17 fold enrichment (6-mer frequency, TF over GST control)"
same,binding signal,[13],"1.1 fold enrichment (6-mer frequency, TF over GST control)"
same,binding signal,[14],"1.09 fold enrichment (6-mer frequency, TF over GST control)"
same,binding signal,[15],"1.12 fold enrichment (6-mer frequency, TF over GST control)"
same,binding signal,[16],"1.11 fold enrichment (6-mer frequency, TF over GST control)"
